Where “and” joins values, the source holds several entries; their conditions need not be identical. Equal values may be shown once. Hit rate of the full screen: of about 5,500 compounds, about 2,000 (36%) were called active. Inconclusive results (about 18%) are left out. Cut-off read from the data, not from the text of the source: active = normalized growth mostly below about 0.91 (no sharp cut-off); inconclusive = no clear call, values can overlap the other calls; inactive = mostly above about 0.92. Some of the results follow.
Test: chemical genetic growth profiling, strain panel (AID 1159580);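 note: tested at 20 µM; growth read once vehicle control cultures reached saturation at 30 °C; 1 = growth at the plate median or of vehicle wells; lower values mean less growth of the strain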
Conditions: S. cerevisiae deletion strains, growth OD

Measured: normalized growth

Cc1ccc2c(c1)CC[C@H]1CC(=O)CC[C@]21C
inactive: locus YAL013W, strain DEP1, stronger effect = lower value 1.01 | locus YAL021C, strain ccr4, stronger effect = lower value 0.991 | locus YAL026C, strain drs2, stronger effect = lower value 1.01 | locus YAL030W, strain snc1, stronger effect = lower value 1.01 | locus YBL061C, strain skt5, stronger effect = lower value 1 | locus YBR009C, strain hhf1, stronger effect = lower value 1 | locus YBR021W, strain FUR4, stronger effect = lower value 0.971 | locus YBR023C, strain chs3, stronger effect = lower value 0.998 | locus YBR171W, strain sec66, stronger effect = lower value 0.992 | locus YBR229C, strain ROT2, stronger effect = lower value 0.997 | locus YBR231C, strain swc5, stronger effect = lower value 1.01 | locus YBR279W, strain paf1, stronger effect = lower value 1.01 | locus YCL011C, strain gbp2, stronger effect = lower value 0.995 | locus YCL016C, strain dcc1, stronger effect = lower value 1.01 | locus YCL029C, strain bik1, stronger effect = lower value 0.991 | locus YCL069W, strain vba3, stronger effect = lower value 0.995 | locus YCR088W, strain abp1, stronger effect = lower value 0.998 | locus YDL005C, strain med2, stronger effect = lower value 1.01 | locus YDL035C, strain GPR1, stronger effect = lower value 0.973 | locus YDL040C, strain nat1, stronger effect = lower value 1 | locus YDL074C, strain BRE1, stronger effect = lower value 0.971 | locus YDL101C, strain DUN1, stronger effect = lower value 1.01 | locus YDL134C, strain PPH21, stronger effect = lower value 1 | locus YDL185W, strain tfp1, stronger effect = lower value 0.983 | locus YDL192W, strain arf1, stronger effect = lower value 0.974 | locus YDR001C, strain nth1, stronger effect = lower value 0.998 | locus YDR069C, strain doa4, stronger effect = lower value 1.01 | locus YDR101C, strain arx1, stronger effect = lower value 0.97 | locus YDR137W, strain rgp1, stronger effect = lower value 0.956 | locus YDR150W, strain NUM1, stronger effect = lower value 1 | locus YDR159W, strain sac3, stronger effect = lower value 1.01 | locus YDR162C, strain NBP2, stronger effect = lower value 0.974 | locus YDR195W, strain ref2 1.05 | locus YDR297W, strain sur2, stronger effect = lower value 0.991 | locus YDR318W, strain mcm21, stronger effect = lower value 0.972 | locus YDR334W, strain swr1, stronger effect = lower value 1.01 | locus YDR335W, strain msn5, stronger effect = lower value 1 | locus YDR388W, stronger effect = lower value 0.979 | locus YDR392W, strain spt3, stronger effect = lower value 0.983 | locus YDR502C, strain sam2, stronger effect = lower value 0.968 | locus YEL003W, strain gim4, stronger effect = lower value 0.991 | locus YEL037C, strain rad23, stronger effect = lower value 1.01 | locus YEL061C, strain CIN8 (second series), stronger effect = lower value 0.993 | locus YEL061C, strain CIN8, stronger effect = lower value 1 | locus YER015W, strain faa2, stronger effect = lower value 1.01 | locus YER016W, strain bim1, stronger effect = lower value 1 | locus YER110C, stronger effect = lower value 0.966 | locus YER111C, strain swi4, stronger effect = lower value 0.991 | locus YER155C, strain BEM2 (second series), stronger effect = lower value 0.978 | locus YER155C, strain BEM2, stronger effect = lower value 0.997 | locus YER167W, strain BCK2, stronger effect = lower value 0.991 | locus YFR010W, strain ubp6, stronger effect = lower value 1.01 | locus YGL078C, strain dbp3, stronger effect = lower value 0.989 | locus YGL086W, strain mad1, stronger effect = lower value 0.981 | locus YGL167C, strain pmr1, stronger effect = lower value 0.998 | locus YGL173C, strain kem1, stronger effect = lower value 0.982 | locus YGL227W, strain vid30, stronger effect = lower value 1 | locus YGL240W, strain doc1, stronger effect = lower value 0.987 | locus YGL248W, strain PDE1, stronger effect = lower value 0.993 | locus YGL253W, strain hxk2, stronger effect = lower value 1 | locus YGR078C, strain PAC10, stronger effect = lower value 0.982 | locus YGR135W, strain pre9, stronger effect = lower value 0.959 | locus YGR229C, strain SMI1, stronger effect = lower value 1.01 | locus YGR252W, strain gcn5, stronger effect = lower value 0.881 | locus YHR013C, strain ard1, stronger effect = lower value 1.02 | locus YHR027C, strain rpn1, stronger effect = lower value 1.01 | locus YHR030C, strain SLT2, stronger effect = lower value 0.996 and 0.98 | locus YHR079C, strain IRE1 (second series), stronger effect = lower value 0.969 | locus YHR079C, strain IRE1, stronger effect = lower value 0.973 | locus YHR094C, strain hxt1, stronger effect = lower value 0.995 | locus YHR129C, strain ARP1, stronger effect = lower value 0.996 | locus YHR142W, strain chs7, stronger effect = lower value 0.985 | locus YHR200W, strain rpn10, stronger effect = lower value 0.979 | locus YIL066C, strain RNR3, stronger effect = lower value 0.993 | locus YIL073C, strain SPO22, stronger effect = lower value 0.965 | locus YIL125W, strain kgd1, stronger effect = lower value 0.999 | locus YIR030C, strain dcg1, stronger effect = lower value 0.974 | locus YJL092W, strain hpr5, stronger effect = lower value 1 | locus YJL095W, strain BCK1 (second series), stronger effect = lower value 1.01 | locus YJL095W, strain BCK1, stronger effect = lower value 0.967 and 0.983 | locus YJL115W, strain asf1, stronger effect = lower value 1.01 | locus YJL129C, strain trk1, stronger effect = lower value 1 | locus YJL134W, strain LCB3, stronger effect = lower value 0.997 | locus YJL154C, strain vps35, stronger effect = lower value 0.993 | locus YJL164C, strain tpk1, stronger effect = lower value 0.992 | locus YJL166W, strain qcr8, stronger effect = lower value 0.995 | locus YJL168C, strain set2, stronger effect = lower value 0.971 | locus YJL187C, strain SWE1 (second series), stronger effect = lower value 1.01 | locus YJR043C, strain POL32, stronger effect = lower value 0.967 | locus YJR066W, strain TOR1, stronger effect = lower value 0.897 | locus YJR075W, strain HOC1, stronger effect = lower value 1
